# Experimental data published in PubChem BioAssay (NCATS).
# Results filed as inconclusive are left out. Activity calls are given as the source filed them. Calls follow the shape of the dose curve; as a rule, active = well fitted cell-killing curve with a large enough effect; inconclusive = small, poorly fitted or top-dose-only effect; inactive = flat fitted curve, though single readings scatter.
# Test: qHTS assay to identify small molecule inhibitors of chordoma cells - UCH-2 (AID 1259356)
# Settings: UCH-2 chordoma viability, CellTiter-Glo ATP luminescence, 48 h; series mostly up to 46.1 µM
row,Structure (SMILES),outcome
1,O=S(=O)(O)c1cc(I)c(O)c2ncccc12,inactive
2,CNCCCC1c2ccccc2C=Cc2ccccc21,inactive
3,CCN(CC)C(C)CN1c2ccccc2Sc2ccccc21 (configuration not stated),inactive
4,Oc1cn2c(n1)Nc1ccc(Cl)c(Cl)c1C2,inactive
5,Cc1c(O)cccc1C(=O)N[C@@H](CSc1ccccc1)[C@H](O)CN1C[C@H]2CCCC[C@H]2C[C@H]1C(=O)NC(C)(C)C,inactive
6,O=C1c2c(O)cccc2Cc2cccc(O)c21,inactive
7,NC(=O)N/N=C/c1ccc([N+](=O)[O-])o1,inactive
8,Cc1ncc(COP(=O)(O)O)c(C=O)c1O,inactive
9,CN(C)CCCN1c2ccccc2Sc2ccc(Cl)cc21,inactive
10,OCc1cc(C(O)CNCCCCCCOCCCCc2ccccc2)ccc1O (configuration not stated),inactive
11,NC(=O)c1ncn([C@@H]2O[C@H](CO)[C@@H](O)[C@H]2O)n1,inactive
12,CC1=C(/C=C/C(C)=C/C=C/C(C)=C/C(=O)O)C(C)(C)CCC1,inactive
13,NC(=O)c1ncn([C@@H]2O[C@H](CO)[C@@H](O)[C@H]2O)c1N,inactive
14,CC(C)(O)c1ccccc1CC[C@@H](SCC1(CC(=O)O)CC1)c1cccc(/C=C/c2ccc3ccc(Cl)cc3n2)c1,inactive
15,CC(CN(C)C)CN1c2ccccc2CCc2ccccc21 (configuration not stated),inactive
16,Cn1cc[nH]c1=S,inactive
17,CO/N=C(\C(=O)N[C@@H]1C(=O)N2C(C(=O)O)=C(CSc3nc(=O)c(O)nn3C)CS[C@H]12)c1csc(N)n1,inactive

row,Structure (SMILES),outcome
1,C=Cc1c(C)c2cc3[nH]c(cc4nc(cc5nc(cc1[nH]2)C(C)=C5CCC(=O)O)C(CCC(=O)O)=C4C)c(C)c3C=C,inactive
2,O=C1N=C(O)CN1/N=C/c1ccc(-c2ccc([N+](=O)[O-])cc2)o1,inactive
3,Oc1cccc(O)c1,inactive
4,OCCN1CCN(CCCN2c3ccccc3Sc3ccc(Cl)cc32)CC1,inactive
5,C[C@]12C[C@H](O)[C@H]3[C@@H](CCC4=CC(=O)CC[C@@]43C)[C@@H]1CC[C@@H]2C(=O)CO,inactive
6,CC(=O)O[C@@]12CO[C@@H]1C[C@H](O)[C@@]1(C)C(=O)[C@H](O)C3=C(C)[C@@H](OC(=O)[C@H](O)[C@@H](NC(=O)OC(C)(C)C)c4ccccc4)C[C@@](O)([C@@H](OC(=O)c4ccccc4)[C@H]21)C3(C)C,inactive
7,Nc1ccc(S(=O)(=O)Nc2nccs2)cc1,inactive
8,CCN(CC)CCCC(C)Nc1c2ccc(Cl)cc2nc2ccc(OC)cc12 (configuration not stated),inactive
9,O=C(O)c1ccccn1,inactive
10,CC[C@@]1(c2ccccc2)NC(=O)N(C)C1=O,inactive
11,CNCCC(Oc1ccc(C(F)(F)F)cc1)c1ccccc1 (configuration not stated),inactive
12,Cc1cc(O)cc2c1O[C@](C)(CCC[C@H](C)CCC[C@H](C)CCCC(C)C)CC2,inactive
13,NCCNCCNCCN,inactive
14,CCN(CC)CCSC(=O)C(c1ccccc1)c1ccccc1,inactive
15,CC(CN1c2ccccc2Sc2ccccc21)N(C)C (configuration not stated),inactive
16,OCC(CO)N[C@H]1C[C@](O)(CO)[C@@H](O)[C@H](O)[C@H]1O,inactive
17,CC(C(O)c1ccc(O)cc1)N1CCC(Cc2ccccc2)CC1 (configuration not stated),inactive

# Test: Identifying Small Molecule Inhibitors of Pancreatic Cancer Stem Cells (SN12C, Adherent) (AID 1259358);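 also: cell survival measured after 48 h of compound exposure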
# Settings: viability/growth inhibition; series mostly up to 46.1 µM
# Summary of the method: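 Luminescent ATP readout (CellTiter-Glo) quantifies surviving cells after a 48 h drug incubation. Normalization uses DMSO wells as no inhibition and media-only wells as full inhibition; bortezomib served as positive control.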
row,Structure (SMILES),outcome
1,Oc1cn2c(n1)Nc1ccc(Cl)c(Cl)c1C2,inactive
2,NC(=O)c1ncn([C@@H]2O[C@H](CO)[C@@H](O)[C@H]2O)c1N,inactive
3,CC(=O)O[C@@]12CO[C@@H]1C[C@H](O)[C@@]1(C)C(=O)[C@H](O)C3=C(C)[C@@H](OC(=O)[C@H](O)[C@@H](NC(=O)OC(C)(C)C)c4ccccc4)C[C@@](O)([C@@H](OC(=O)c4ccccc4)[C@H]21)C3(C)C,inactive
